# Assay outcomes: PubChem, several laboratories
# Only some compounds are listed: those with a hit (about 3.4% of all), similar ones and a draw of the others.
# MITF TRPM1 inh: MITF TRPM1 promoter inhibition in SK-MEL-5 cells; SK-MEL-5 TRPM1 promoter luciferase, 24 h; inhibition, % at 12.5 µM; 330,000 compounds, 0.83% hits; AID 488899;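 active = mean inhibition across replicates of 60% or more, whatever share of single replicates reaches that level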
# Shn3 inh set2: inhibitors of Schnurri-3 3'UTR reporter in osteoblasts; AID 588674; 360,000 compounds, 0.52% hits; Clone20 osteoblast Shn3 3'UTR firefly luciferase, 24 h; inhibition, % at 12.5 µM;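 active = mean inhibition of at least 75% with every replicate also reaching 75%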;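 note: 0% = median of neutral control wells and 100% = pilot-screen positive control compound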
# EBV LMP1 NFkB: Epstein-Barr LMP1 NF-kappaB reporter inhibition; LMP1-induced NF-kappaB luciferase reporter cells, luminescence; inhibition, % at 12.5 µM; 350,000 compounds, 0.69% hits; AID 504558; in the data active = inhibition above about 41%;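 note: 0% = neutral control wells and 100% = reference inhibitor control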
# TROY signal inh: TROY signaling inhibition; Q293 LMP1-TROYcd NF-kB luciferase reporter, 4 h; inhibition, % at 10 µM; 360,000 compounds, 0.98% hits;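 active = compounds whose plate-normalised and pattern-corrected inhibition of the luciferase reporter signal at the single screening dose is 50% or more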
# TWEAK Fn14 block: TWEAK-Fn14 signaling inhibition; TWEAK-stimulated Fn14 reporter cells, luciferase luminescence, 8 h; 360,000 compounds, 2% hits; inhibition, % at 10 µM; in the data active = inhibition above about 50%
# HIF-2a block: blocks HIF-2a reporter activity; 786-0 RCC cells HIF-2a reporter, luciferase luminescence, overnight; 360,000 compounds, 0.72% hits; AID 624352; inhibition, % at 18.8 µM;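 active = inhibition of the luminescence signal of 40% or more relative to plate controls, in a single-dose primary screen at 18.75 µM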
# Mdm2-MdmX confirm: Mdm2/MdmX (human) interaction inhibition, confirmed. 740 compounds, 99% hits. shares compounds with HIF-2a block. SaOS-2 split-luciferase Mdm2/MdmX complementation, luminescence. AID 504601. inhibition, % at 8 µM;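 active = mean inhibition of the luminescence signal across two replicates at or above 26 percent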
# Target sequence (O15151 whole entry, looked up): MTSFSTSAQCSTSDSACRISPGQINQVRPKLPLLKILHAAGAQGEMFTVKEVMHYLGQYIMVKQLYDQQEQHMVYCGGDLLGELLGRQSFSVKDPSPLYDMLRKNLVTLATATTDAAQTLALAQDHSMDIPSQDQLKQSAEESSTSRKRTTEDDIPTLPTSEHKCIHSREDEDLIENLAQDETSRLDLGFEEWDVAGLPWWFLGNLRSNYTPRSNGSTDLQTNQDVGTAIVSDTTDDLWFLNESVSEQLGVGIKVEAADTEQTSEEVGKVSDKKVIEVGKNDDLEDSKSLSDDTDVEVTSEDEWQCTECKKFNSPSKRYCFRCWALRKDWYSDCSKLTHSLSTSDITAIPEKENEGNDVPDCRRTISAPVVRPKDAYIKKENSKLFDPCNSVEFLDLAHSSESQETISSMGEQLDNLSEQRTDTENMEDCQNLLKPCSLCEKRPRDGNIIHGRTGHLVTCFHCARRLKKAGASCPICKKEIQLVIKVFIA
# Target sequence (Q00987 whole entry, looked up): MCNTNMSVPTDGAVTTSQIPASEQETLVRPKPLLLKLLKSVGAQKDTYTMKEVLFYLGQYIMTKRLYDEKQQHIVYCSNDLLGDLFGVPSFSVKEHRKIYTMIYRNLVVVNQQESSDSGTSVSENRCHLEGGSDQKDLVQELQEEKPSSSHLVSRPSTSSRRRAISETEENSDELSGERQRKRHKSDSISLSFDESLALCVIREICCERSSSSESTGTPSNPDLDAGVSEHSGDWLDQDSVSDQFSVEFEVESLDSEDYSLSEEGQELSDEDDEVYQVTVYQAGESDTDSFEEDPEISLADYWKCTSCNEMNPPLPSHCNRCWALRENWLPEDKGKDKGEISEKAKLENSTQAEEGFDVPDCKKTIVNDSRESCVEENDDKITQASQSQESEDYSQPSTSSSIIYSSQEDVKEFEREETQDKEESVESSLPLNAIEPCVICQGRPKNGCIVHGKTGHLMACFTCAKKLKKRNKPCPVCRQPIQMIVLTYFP
# HIF-2a conf: confirmation of HIF-2a inhibitors; shares compounds with HIF-2a block; 786-0 RCC cells, HIF-2a luciferase reporter luminescence, overnight; inhibition, % at 18.8 µM; 1,800 compounds, 56% hits; AID 651580;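 active = mean inhibition across four replicates of at least 40 percent at the single tested concentration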
# HIF-1a cs: inhibits HIF-1a reporter, a counter-screen for HIF-2a inhibitors. shares compounds with HIF-2a block. MiaPaCa-2 HIF-1a luciferase reporter, desferoxamine, overnight. inhibition, % at 18.8 µM. 1,800 compounds, 72% hits;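 active = mean inhibition of the reporter signal across four replicates at the single tested dose of 50% or more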
# Active calls of the source: *; x = not tested or not shown; ! = not active in a repeat.
SMILES,MITF TRPM1 inh,Shn3 inh set2,EBV LMP1 NFkB,TROY signal inh,TWEAK Fn14 block,HIF-2a block,HIF-2a conf,HIF-1a cs,others
Cc1ccc(/C=C2\C(=O)NC(=S)N(c3ccc(F)cc3)C2=O)s1,58.6,34.7,-33.2,-25.9,-23.5,-85.5,x,x,
C[C@H]1CCC/C=C/[C@@H]2C[C@H](O)C[C@H]2[C@H](O)/C=C/C(=O)O1,81.1*,97.0*,-119.2,-66.3,55.1*!,59.8*,43.4*,74.8*,Mdm2-MdmX confirm=96.3*
FC(F)(F)c1ccc(CNCCc2ccc3c(c2)OCO3)cc1,11.6,15.7,-5.5,4.4,-8.1,0.7,x,x,
CCOC(=O)[C@]12Cc3cc(C)ccc3[C@H]1N(C(C)C)C(=O)c1ccccc12,x,x,x,18.0,-59.1,87.8*,92.6*,107.7*,
c1ccc(P(c2ccccn2)c2ccccn2)cc1,3.9,-22.4,-0.1,59.3*,12.1,58.4*,2.4,-6.2,
O=C(Nc1cccc(OC(=O)N2CCCCC2)c1)N1CCCCC1,7.7,8.8,8.5,0.8,0.8,13.8,x,x,
CC(=O)OC[C@]12CCC(C)=C[C@H]1O[C@@H]1[C@H](O)[C@@H](OC(C)=O)[C@@]2(C)[C@]12CO2,91.4*,99.1*,74.1*,83.9*,98.2*,90.0*,80.6*,105.5*,
Cc1ccc(C)c(NC(=O)CCNC(=O)N2C[C@H]3C[C@@H](C2)c2cccc(=O)n2C3)c1,10.6,8.0,-0.6,3.6,-6.3,8.2,x,x,
COC(=O)C1C(O)C(C)C(O)C(C)/C=C\C=C(/C)C(=O)Nc2c(C)c(OC(C)=O)c3c(c2O)C(=O)C(C)=C2OCOC(=C23)/C(C)=C/C(C)(O)C(O)C(C)C1O (centres undefined),4.9,-18.9,-7.8,-5.7,3.1,12.6,x,x,
CCOC(=O)[C@]12Cc3cc(OC)ccc3[C@H]1N(C1CCCCC1)C(=O)c1cc(OC)ccc12,x,x,x,54.7*,11.4,87.6*,89.2*,105.2*,
COC(=O)C1=C(c2ccc(OC)c(OC)c2)C[C@@H]2CC[C@H]1N2C(=O)N1CCOCC1,2.0,-8.5,1.6,0.5,3.0,0.0,x,x,
C[C@@H]1O[C@@H](O[C@@H]2C=C3CCC4C(CC[C@]5(C)[C@@H](c6ccc(=O)oc6)CC[C@]45O)[C@@]3(C)CC2)[C@H](O)[C@H](O)[C@H]1O (some centres undefined),82.2*,-2.1,88.1*,47.4,82.5*,90.4*,43.3*,105.4*,Mdm2-MdmX confirm=86.6*
O=[N+]([O-])c1cccc(NP(=O)(Oc2ccccc2)Oc2ccccc2)c1,15.3,16.4,3.5,2.5,10.9,42.0*,42.8*,47.0,
CCCCCCCSc1cc(OC)c(CCNC)cc1OC,101.8*,93.5*,-65.7,-22.0,13.5,43.9*,8.5,106.1*,
Cc1cccc(CCNCc2cc3ccc(C)cc3[nH]c2=O)c1,-8.3,21.2,1.7,-15.4,1.4,12.5,x,x,
COC(=O)C(Cc1ccc(N(CCCl)CCCl)cc1)N=Cc1ccccc1O (centres undefined),62.2*,54.1,72.8*,32.7,35.3,72.0*,-4.6,100.3*,Mdm2-MdmX confirm=102.7*
CCCCCc1cc(O)c2c3c(c(=O)oc2c1)CN(C)CC3,-11.0,-4.5,-7.5,-13.7,-7.7,-48.5,x,x,
Cc1c(C(=O)c2cccc3ccccc23)c2cccc3c2n1[C@H](CN1CCOCC1)CO3,57.8,13.7,13.9,-44.6,-4.1,69.7*,45.9*,78.8*,
COc1cc(OC)c([C@H]2C=C(C)[C@H]3C[C@@H]2C3(C)C)c(OC)c1,-13.1,9.0,-1.6,8.9,12.7,15.5,x,x,
COc1cc(/C=C(/C)[N+](=O)[O-])ccc1OCc1ccccc1Cl,91.0*,96.0*,-12.9,56.5*,72.5*,94.4*,x,x,Mdm2-MdmX confirm=103.0*
CC(=O)Nc1ccc(OC(=O)N2CCCCC2)cc1,7.1,9.4,2.6,7.8,-8.0,85.4*,95.4*,53.2*,
FC(F)=C(F)CCSc1ncn[nH]1,13.1,-1.5,2.3,-14.3,-15.0,7.5,x,x,
O=C1CN=C(c2ccccc2Cl)c2cc(Br)ccc2N1,12.6,0.6,5.9,-4.5,-12.2,22.6,x,x,
CCC(C)C1NC(=O)C(NC(=O)C(CC(C)C)N(C)C(=O)C2CCCN2C(=O)C(C)O)C(C)OC(=O)C(Cc2ccc(OC)cc2)N(C)C(=O)C2CCCN2C(=O)C(CC(C)C)NC(=O)[C@H](C)C(=O)[C@H](C(C)C)OC(=O)CC1O (some centres undefined),105.3*,99.2*,93.3*,85.1*,102.2*,83.0*,78.7*,100.4*,
C=C1C(=O)O[C@@H]2C[C@@H](C)[C@@H]3C=CC(=O)[C@@]3(C)[C@@H](O)[C@H]12,105.8*,98.7*,94.2*,32.2,104.2*,96.7*,x,x,Mdm2-MdmX confirm=100.2*
COc1ccc(CC2NCC(O)C2OC(C)=O)cc1 (centres undefined),91.5*,96.5*,88.2*,87.6*,100.5*,82.4*,85.3*,104.7*,
